# Reference: the supplement of paper PMC8728848
# The full list was thinned out, with the strongest signals kept by preference.
# What was measured:
# Experiment in all cases: glycan array binding signal (z-score within array); higher = stronger binding
# Details in all cases: glycan notation: IUPAC condensed, linker removed
# [1] = target: GlcNAc(a1-4)Gal(b1-4)GlcNAc(b1-3)Gal(b1-4)GlcNAc(b1-3)Gal(b1-4)GlcNAc
# Procedure, shortened: (§1)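 From the Consortium for Functional Glycomics database, 3228 arrays were curated, keeping only those whose protein sequence was available. Binding is given as a within-array Z-score averaged across arrays sharing a protein sequence and across linkers. Negative Z-scores can be read as non-binding.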
# [2] = target: GlcNAc(a1-4)Gal(b1-4)GlcNAc(b1-3)Gal(b1-4)[Fuc(a1-3)]GlcNAc(b1-3)Gal(b1-4)[Fuc(a1-3)]GlcNAc
# Procedure, shortened: as §1
# [3] = target: GlcNAc(b1-2)Man(a1-3)[GlcNAc(b1-2)Man(a1-6)]Man(b1-4)GlcNAc(b1-4)GlcNAc
# Procedure, shortened: as §1
# [4] = target: GlcNAc(b1-2)[GlcNAc(b1-4)]Man(a1-3)[GlcNAc(b1-2)Man(a1-6)]Man(b1-4)GlcNAc(b1-4)GlcNAc
# Procedure, shortened: as §1
# [5] = target: GlcNAc(b1-2)[GlcNAc(b1-6)]Man(a1-6)[GlcNAc(b1-2)Man(a1-3)]Man(b1-4)GlcNAc(b1-4)GlcNAc
# Procedure, shortened: as §1
# [6] = target: GlcNAc(b1-2)[GlcNAc(b1-6)]Man(a1-6)[GlcNAc(b1-2)Man(a1-3)]Man(b1-4)GlcNAc(b1-4)[Fuc(a1-6)]GlcNAc
# Procedure, shortened: as §1
# [7] = target: GlcNAc(b1-3)Gal(b1-4)GlcNAc(b1-2)[GlcNAc(b1-3)Gal(b1-4)GlcNAc(b1-6)]Man(a1-6)[GlcNAc(b1-3)Gal(b1-4)GlcNAc(b1-2)Man(a1-3)]Man(b1-4)GlcNAc(b1-4)GlcNAc
# Procedure, shortened: as §1
# [8] = target: GlcNAc(b1-3)Gal(b1-4)GlcNAc(b1-6)[GlcNAc(b1-3)]Gal(b1-4)GlcNAc
# Procedure, shortened: as §1
# GlcNAc(b1-3)GalNAc = target: GlcNAc(b1-3)GalNAc
# Procedure, shortened: as §1
# GlcNAc(b1-6)GalNAc = target: GlcNAc(b1-6)GalNAc
# Procedure, shortened: as §1
# [9] = target: Man(a1-2)Man(a1-3)[Man(a1-2)Man(a1-6)]Man(a1-6)[Man(a1-2)Man(a1-2)Man(a1-3)]Man(b1-4)GlcNAc(b1-4)GlcNAc
# Procedure, shortened: as §1
# [10] = target: Man(a1-2)Man(a1-6)[Man(a1-3)]Man(a1-6)[Man(a1-2)Man(a1-2)Man(a1-3)]Man
# Procedure, shortened: as §1
# [11] = target: Neu5Ac(a2-3)Gal(b1-3)GalNAc(b1-4)Gal(b1-4)Glc
# Procedure, shortened: as §1
# [12] = target: Neu5Ac(a2-3)Gal(b1-3)GlcNAc(b1-3)Gal(b1-4)GlcNAc
# Procedure, shortened: as §1
# [13] = target: Neu5Ac(a2-3)Gal(b1-3)[Fuc(a1-4)]GlcNAc
# Procedure, shortened: as §1
# [14] = target: Neu5Ac(a2-3)Gal(b1-4)GlcNAc(b1-2)Man
# Procedure, shortened: as §1
# [15] = target: Neu5Ac(a2-3)Gal(b1-4)GlcNAc(b1-3)Gal(b1-4)GlcNAc(b1-3)GalNAc
# Procedure, shortened: as §1
# [16] = target: Neu5Ac(a2-3)Gal(b1-4)GlcNAc(b1-3)Gal(b1-4)GlcNAc(b1-6)[Gal(b1-3)]GalNAc
# Procedure, shortened: as §1
# [17] = target: Neu5Ac(a2-3)Gal(b1-4)GlcNAc(b1-6)GalNAc
# Procedure, shortened: as §1
# [18] = target: Neu5Ac(a2-3)Gal(b1-4)[Fuc(a1-3)]GlcNAc(b1-2)Man
# Procedure, shortened: as §1
# [19] = target: Neu5Ac(a2-3)Gal(b1-4)[Fuc(a1-3)]GlcNAc(b1-3)Gal
# Procedure, shortened: as §1
# [20] = target: Neu5Ac(a2-3)Gal(b1-4)[Fuc(a1-3)]GlcNAc(b1-3)Gal(b1-4)GlcNAc
# Procedure, shortened: as §1
# [21] = target: Neu5Ac(a2-3)Gal6S(b1-4)[Fuc(a1-3)]GlcNAc
# Procedure, shortened: as §1
# [22] = target: Neu5Ac(a2-6)Gal(b1-4)GlcNAc(b1-2)Man(a1-3)Man(b1-4)GlcNAc(b1-4)GlcNAc
# Procedure, shortened: as §1
# [23] = target: Neu5Ac(a2-6)Gal(b1-4)GlcNAc(b1-2)Man(a1-3)[Neu5Ac(a2-3)Gal(b1-4)GlcNAc(b1-2)Man(a1-6)]Man(b1-4)GlcNAc(b1-4)GlcNAc
# Procedure, shortened: as §1
# [24] = target: Neu5Ac(a2-6)Gal(b1-4)GlcNAc(b1-3)[Neu5Ac(a2-6)Gal(b1-4)GlcNAc(b1-6)]GalNAc
# Procedure, shortened: as §1
# [25] = target: Neu5Ac9Ac(a2-3)Gal(b1-4)GlcNAc
# Procedure, shortened: as §1
# [26] = target: Neu5Gc(a2-3)Gal(b1-3)GlcNAc
# Procedure, shortened: as §1
# Neu5Gc(a2-3)Gal(b1-4)Glc = target: Neu5Gc(a2-3)Gal(b1-4)Glc
# Procedure, shortened: as §1
binder,measurement,setting,value
"SSR1 (Sclerotium rolfsii), A0A0M3KL30 (protein) TYKITVRVYQTNPDAFFHPVEKTVWKYANGGTWTITDDQHVLTMGGSGTSGTLRFHADNGESFTATFGVHNYKRWCDIVTNLAADETGMVINQQYYSQKNREEARERQLSNYQVKNAKGRNFQIVYTEAEGNDLHANLIIG",glycan array binding signal (z-score),[1],6.33
same,glycan array binding signal (z-score),[2],3.01
same,glycan array binding signal (z-score),[3],5.28
same,glycan array binding signal (z-score),[4],3.04
same,glycan array binding signal (z-score),[5],3.93
same,glycan array binding signal (z-score),[6],3.66
same,glycan array binding signal (z-score),[7],1.32
same,glycan array binding signal (z-score),[8],0.953
same,glycan array binding signal (z-score),GlcNAc(b1-3)GalNAc,0.954
same,glycan array binding signal (z-score),GlcNAc(b1-6)GalNAc,1.03
same,glycan array binding signal (z-score),[9],-0.548
same,glycan array binding signal (z-score),[10],-0.348
same,glycan array binding signal (z-score),[11],-0.271
same,glycan array binding signal (z-score),[12],-0.343
same,glycan array binding signal (z-score),[13],-0.341
same,glycan array binding signal (z-score),[14],-0.313
same,glycan array binding signal (z-score),[15],0.407
same,glycan array binding signal (z-score),[16],1.06
same,glycan array binding signal (z-score),[17],-0.334
same,glycan array binding signal (z-score),[18],-0.374
same,glycan array binding signal (z-score),[19],-0.342
same,glycan array binding signal (z-score),[20],-0.324
same,glycan array binding signal (z-score),[21],-0.349
same,glycan array binding signal (z-score),[22],-0.341
same,glycan array binding signal (z-score),[23],-0.339
same,glycan array binding signal (z-score),[24],-0.297
same,glycan array binding signal (z-score),[25],-0.27
same,glycan array binding signal (z-score),[26],-0.329
same,glycan array binding signal (z-score),Neu5Gc(a2-3)Gal(b1-4)Glc,-0.278
